High-throughput results: PubChem BioAssay, several laboratories
Only some compounds are listed: those with a hit (about 2.3% of all), similar ones and a draw of the others.
BCLXL inh – blocks human Bcl-xL binding to Bim BH3 peptide; GST-Bcl-xL / FITC-Bim BH3 peptide fluorescence polarization; inhibition, % at 10.9 µM; 320,000 tested, 0.7% active;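 active = inhibition above the mean of all tested compounds plus 3 SD, cutoff set per campaign, cut at about 30% in these data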;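 also: 0% = DMSO wells and 100% = unlabeled Bim-BH3 peptide competitor; inhibitors lower millipolarization by displacing the labeled peptide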
Target sequence (Q07817 whole entry, looked up): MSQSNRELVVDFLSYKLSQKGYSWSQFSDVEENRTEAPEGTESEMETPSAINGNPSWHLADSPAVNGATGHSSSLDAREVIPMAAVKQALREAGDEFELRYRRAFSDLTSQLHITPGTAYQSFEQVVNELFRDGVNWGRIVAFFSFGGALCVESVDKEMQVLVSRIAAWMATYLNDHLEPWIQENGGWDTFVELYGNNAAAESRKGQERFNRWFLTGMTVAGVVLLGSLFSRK
Mcl-1 Bim block – human Bim-Mcl-1 interaction inhibition. Bead-based flow cytometry, Bim peptide-Mcl-1 binding. inhibition, % at 10 µM. 190,000 tested, 0.1% active. AID 1009; in the data active = inhibition above about 40%;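 also: 0% = no compound tracer wells and 100% = peptide blocker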
Target sequence (Q07820 whole entry, looked up): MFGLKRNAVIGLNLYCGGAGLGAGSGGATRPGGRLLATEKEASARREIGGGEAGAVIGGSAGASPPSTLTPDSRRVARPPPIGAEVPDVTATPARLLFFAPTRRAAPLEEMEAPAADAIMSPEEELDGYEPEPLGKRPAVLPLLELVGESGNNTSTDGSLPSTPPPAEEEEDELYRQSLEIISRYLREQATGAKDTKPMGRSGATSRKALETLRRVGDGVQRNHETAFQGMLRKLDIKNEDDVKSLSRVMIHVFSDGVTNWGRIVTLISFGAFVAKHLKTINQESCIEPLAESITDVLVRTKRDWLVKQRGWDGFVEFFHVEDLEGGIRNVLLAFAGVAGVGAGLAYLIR
GLD-1 TGE inh – GLD-1-TGE RNA interaction inhibition (C. elegans). 320,000 tested, 0.44% active. inhibition, % at 5.96 µM. Q17339. AID 2280. purified GLD-1 + fluorescein TGE RNA, fluorescence polarization;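 active = percent inhibition above a per-plate cutoff, the plate mean of test compounds plus 3 SD, cut at about 30% in these data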;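 also: 0% = DMSO wells with GLD-1 and probe and 100% = wells lacking GLD-1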
MCL1-BIM inh – disrupts human MCL1 binding to BIM-BH3 peptide; GST-MCL1 / FITC-Bim-BH3 fluorescence polarization; inhibition, % at 10.9 µM; 320,000 tested, 0.68% active; AID 2057;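 active = inhibition above the mean inhibition of all tested compounds plus 3 SD, set per campaign, cut at about 40% in these data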;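 also: 0% = DMSO wells and 100% = unlabeled Bim-BH3 peptide control; higher means more loss of mP so more displacement of Bim peptide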
Mcl1 Noxa PPI – disrupts binding of human Mcl-1 to Noxa peptide. TR-FRET Mcl-1/Noxa peptide binding, 2 h. inhibition, % at 21.7 µM. 220,000 tested, 1.5% active;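 active = compounds that cut the protein-peptide binding signal by more than 50% relative to plate controls in a single-dose test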;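 also: His-tagged Mcl-1 with rhodamine Noxa BH3 peptide and terbium anti-His antibody; 0% = Mcl-1 plus Noxa peptide wells and 100% = peptide-only wells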
Mcl1 Bid PPI – disrupts binding of human Mcl-1 to Bid peptide. Q07820. TR-FRET Mcl-1/Bid-Dy647 peptide binding, 1536-well. inhibition, % at 21.7 µM. 220,000 tested, 0.97% active. AID 1021;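 active = compounds that cut the binding signal by more than half at the single screening dose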;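 also: His-tagged Mcl-1 with europium anti-His antibody binding Bid BH3 peptide; 0% = Mcl-1 plus peptide wells and 100% = peptide-only wells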
BCLXL inh confirm – Bcl-xL (human) inhibition, MCL1 counter-screen confirmation | shares compounds with MCL1-BIM inh | GST-Bcl-xL / FITC-Bim BH3 peptide FP binding | inhibition, % at 10.9 µM | 1,700 tested, 54% active | AID 2166;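 active = inhibition above a cutoff equal to the mean inhibition of all tested compounds plus 3 SD, cut at about 30% in these data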;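 also: 0% = DMSO wells and 100% = unlabeled Bim BH3 control peptide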
MCL1 inh confirm – MCL1-BIM-BH3 interaction inhibition, confirmation; shares compounds with MCL1-BIM inh; GST-MCL1 / FITC-Bim-BH3 fluorescence polarization; inhibition, % at 10.9 µM; 1,700 tested, 61% active; AID 2168;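 active = inhibition above the average of all tested compounds plus 3 SD, cut at about 40% in these data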;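 also: 0% = DMSO wells and 100% = unlabeled Bim-BH3 control peptide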
* = called active by the depositor; . = not tested or not shown; + = active, no number.

SMILES	BCLXL inh	Mcl-1 Bim block	GLD-1 TGE inh	MCL1-BIM inh	Mcl1 Noxa PPI	Mcl1 Bid PPI	BCLXL inh confirm	MCL1 inh confirm
Cc1ccc2c(c1)Sc1c(ccc3ccccc13)N2	67*	.	-3	71*	40	-19	80*	104*
CSC1=NC2(C[C@H]2c2ccccc2)C(=O)N1C (stereo partly drawn)	6	.	-1	12	.	.	.	.
COc1ccc(Br)cc1-c1noc(-c2ccncc2)n1	2	-1	-1	66*	-10	-30	7	-1
CN(C(=O)CSc1nc2c(c(=O)[nH]1)CCC2)c1ccccc1	5	0	4	8	-1	-27	.	.
Cc1ccc(NC(=O)CNC(=O)Cn2cnc3sc(C)c(C)c3c2=O)cc1F	4	.	6	1	.	.	.	.
N#CC1=C(N)OC2=C(C(=O)CCC2)C1c1cc2c(cc1Br)OCO2 (stereo not drawn)	7	.	4	5	.	.	.	.
CCCCC1=CC2=C(c3ccco3)C(=O)C(C)(OC(=O)c3ccc(OC)cc3)C(=O)C2=CN1Cc1ccco1 (stereo not drawn)	25	.	22	31	37	-94	.	.
O=C(NN1C(=O)/C(=C/C=C/c2ccco2)SC1=S)c1ccncc1	46*	.	4	80*	99*	26	30*	45*
Cc1c(Cl)cnc(NC(=O)COC(=O)c2ccc([N+](=O)[O-])s2)c1Cl	42*	-4	19	61*	94*	7	34*	48*
CCN(C(=O)CN1C(=O)NC(c2ccccc2)(c2ccc(C)c(C)c2)C1=O)C1CCCCC1 (stereo not drawn)	-10	.	6	-5	.	.	.	.
COc1ccc(OC)c(NC(=O)CSc2nc3ccccc3c(=O)n2CC2CCCO2)c1 (stereo not drawn)	2	.	7	7	.	.	.	.
COc1ccc(-n2cc([N+](=O)[O-])c(=O)c3ccc(Cl)cc32)cc1	7	.	3	-1	.	.	.	.
Cc1ccc(CCNC(=O)C2CCC(=O)N(Cc3ccccc3F)C2)o1 (stereo not drawn)	0	.	4	6	.	.	.	.
Nc1ccc(O)c(-c2nc3ccccc3s2)c1	51*	-3	16	61*	71*	-65	37*	38
C=CCN=c1scc(-c2ccco2)n1/N=C/c1ccc(O)c(O)c1O	14	.	1	50*	84*	-94	29	78*
O=C(Cn1cnc2sc(-c3ccccc3)cc2c1=O)NCc1ccco1	4	-3	-4	62*	62*	14	22	62*
COc1cccc(NC(=O)CSc2nnc(-c3ccco3)c(-c3ccco3)n2)c1	27	.	11	49*	.	.	35*	64*
Cc1nnc(NC(=O)c2cc(-c3ccco3)nc3ccccc23)s1	26	.	-4	66*	.	.	7	33
COc1ccccc1CNC(=O)CN1C(=O)c2cccc(N)c2C1=O	93*	.	103*	107*	.	.	43*	54*
CC(C)CNC(=O)c1cc(=O)[nH]c2ccc(S(=O)(=O)Nc3ccc(F)cc3)cc12	6	.	3	14	.	.	.	.
Nc1ccc(-c2c3ccc(=O)cc-3oc3cc(O)ccc23)cc1C(=O)O	106*	.	64*	118*	.	.	104*	112*
NN1C(=O)/C(=C\c2ccco2)SC1=S	17	.	3	55*	20	-39	16	35
CC(C)(C)c1ccc(/C=N/NC(=S)Nc2cccnc2)cc1	6	-1	1	-3	-23	-91	.	.
O=c1cc(-c2ccc(O)c(O)c2)oc2c1ccc1ccccc12	4	.	3	45*	.	.	18	45*
CCCCCCCNC(=O)C1(CC2CC(c3ccc(Cl)cc3)=NO2)CCN(C(=O)c2cc(OCC)c(OCC)c(OCC)c2)CC1 (stereo not drawn)	0	.	7	1	.	.	.	.
SMILES	BCLXL inh	Mcl-1 Bim block	GLD-1 TGE inh	MCL1-BIM inh	Mcl1 Noxa PPI	Mcl1 Bid PPI	BCLXL inh confirm	MCL1 inh confirm
O=C(O)CC(C(=O)O)N1C(=O)/C(=C/C=C/c2ccco2)SC1=S (stereo not drawn)	41*	.	12	75*	85*	-20	22	32
COc1ccccc1NC(=O)Cn1c(O)c(N=NC(=O)c2ccccc2O)c2ccccc21	9	3	-3	50*	36	34	19	62*
c1cncc(Nc2c3ccccc3nc3ccccc23)c1	8	.	11	10	.	.	.	.
Cc1cccn2c(=O)c(C=C(C#N)C#N)c(N3CCN(C)CC3)nc12	58*	.	25	53*	.	.	12	18
N#CC12COC3(CCCCC3C1(C#N)C#N)OC2=N (stereo not drawn)	63*	.	74*	72*	10	-137	21	12
COc1ccc(NS(=O)(=O)c2cccc(C(=O)O)c2)cc1	12	-3	6	13	24	-24	.	.
NC(=S)Nc1cccc(O)c1	3	.	2	9	2	-152	.	.
COc1ccc(-c2cc(=O)oc3c(O)c(O)ccc23)cc1	10	.	2	68*	.	.	72*	93*
COCC(=O)Oc1c(Sc2ccccc2[N+](=O)[O-])c(C)nn1C(C)(C)C	7	1	6	7	27	-6	.	.
